Measurements taken from the supplement of paper PMC13380429.

Assays:
[1] = test system: Vero E6 infected with SARS-CoV-2; test: inhibition of SARS-CoV-2 cytopathic effect; higher = more antiviral protection, active = above 15; details: 48 h
[2] = test system: Vero E6 infected with SARS-CoV-2; test: morphology score (similarity to uninfected cells); higher = more like uninfected cells; details: 24 h
[3] = test system: Vero E6 infected with SARS-CoV-2; test: SARS-CoV-2 infection rate relative to infected DMSO; higher = more infection, active = 60 or less; details: 24 h

## NCCC(O)(P(=O)(O)O)P(=O)(O)O [pamidronate]
[1]; 1 nM
  inhibition of SARS-CoV-2 cytopathic effect: -0.49% (inactive)
[1]; 8.33 nM
  inhibition of SARS-CoV-2 cytopathic effect: 2.17% (inactive)
[1]; 100 nM
  inhibition of SARS-CoV-2 cytopathic effect: -0.58% (inactive)
[1]; 833.33 nM
  inhibition of SARS-CoV-2 cytopathic effect: -3.14% (inactive)
[1]; 10000 nM
  inhibition of SARS-CoV-2 cytopathic effect: -1.25% (inactive)

## Cc1cccc2c1CC[C@H](CN1CCC(c3c(Cl)cccc3Cl)CC1)C[C@@H]2O (0.833333 µM)
[2]
  morphology score: 0.134
[3]
  SARS-CoV-2 infection rate: 98% (inactive)

## CNc1nc(NCc2ccc(NS(C)(=O)=O)cc2Cl)cc(-c2ccccn2)n1 (10 µM)
[2]
  morphology score: 0.193
[3]
  SARS-CoV-2 infection rate: 97.5% (inactive)

## CCC1=C(C)CN(C(=O)NCCc2ccc(S(=O)(=O)NC(=O)N[C@H]3CC[C@H](C)CC3)cc2)C1=O [glimepiride]
[1]; 1 nM
  inhibition of SARS-CoV-2 cytopathic effect: -3.26% (inactive)
[1]; 8.33 nM
  inhibition of SARS-CoV-2 cytopathic effect: -2.65% (inactive)
[1]; 100 nM
  inhibition of SARS-CoV-2 cytopathic effect: -2.4% (inactive)

## CC(=O)Nc1ccc(CC(=O)O)cc1 [actarit] (10 µM)
[2]
  morphology score: 0.181
[3]
  SARS-CoV-2 infection rate: 99.5% (inactive)

## Cc1cc(CC(=O)O)n(C)c1C(=O)c1ccc(Cl)cc1 [zomepirac]
[1]; 1 nM
  inhibition of SARS-CoV-2 cytopathic effect: -4.55% (inactive)
[1]; 8.33 nM
  inhibition of SARS-CoV-2 cytopathic effect: -6.14% (inactive)
[1]; 100 nM
  inhibition of SARS-CoV-2 cytopathic effect: -5.66% (inactive)
[1]; 833.33 nM
  inhibition of SARS-CoV-2 cytopathic effect: -0.27% (inactive)
[1]; 10000 nM
  inhibition of SARS-CoV-2 cytopathic effect: -0.22% (inactive)

## NNC(=O)CN1C(=O)CN=C(c2ccccc2)c2cc(Br)ccc21 [gidazepam] (10 µM)
[2]
  morphology score: 0.101
[3]
  SARS-CoV-2 infection rate: 100% (inactive)

## CC[N+](CC)(CCCNC1=CC(=O)C(NCCC[N+](CC)(CC)Cc2ccccc2)=CC1=O)Cc1ccccc1 [benzoquinonium-dibromide] (10 µM)
[2]
  morphology score: -0.00889
[3]
  SARS-CoV-2 infection rate: 113% (inactive)

## CC(=O)[C@H]1CC[C@H]2[C@@H]3CC=C4C[C@@H](OC(=O)CCC(=O)O)CC[C@]4(C)[C@H]3CC[C@]12C [pregnenolone-succinate] (10 µM)
[2]
  morphology score: -0.0431
[3]
  SARS-CoV-2 infection rate: 104% (inactive)
